Source: PubChem BioAssay (ICCB-Longwood Screening Facility, Harvard Medical School)
MbtI inh – inhibitors of Mycobacterium tuberculosis siderophore enzyme MbtI; inhibition, % (concentration not given with the values); P9WFX0; purified MbtI enzyme, fluorescence intensity read-out; AID 493033; actives 0.89% (n = 100,000); in the data active means inhibition mostly above about 56%, no sharp cut-off; inactive means mostly below about 77%
Polio RdRp inh – poliovirus RNA polymerase inhibition | poliovirus polymerase elongation, fluorescence polarization; active compounds read low | % elongation, % (compound at 16.7 µg/mL) | actives 0.66% (n = 150,000); in the data active means % elongation below about 90%
Target sequence (P03300 1749-2209 limits assumed): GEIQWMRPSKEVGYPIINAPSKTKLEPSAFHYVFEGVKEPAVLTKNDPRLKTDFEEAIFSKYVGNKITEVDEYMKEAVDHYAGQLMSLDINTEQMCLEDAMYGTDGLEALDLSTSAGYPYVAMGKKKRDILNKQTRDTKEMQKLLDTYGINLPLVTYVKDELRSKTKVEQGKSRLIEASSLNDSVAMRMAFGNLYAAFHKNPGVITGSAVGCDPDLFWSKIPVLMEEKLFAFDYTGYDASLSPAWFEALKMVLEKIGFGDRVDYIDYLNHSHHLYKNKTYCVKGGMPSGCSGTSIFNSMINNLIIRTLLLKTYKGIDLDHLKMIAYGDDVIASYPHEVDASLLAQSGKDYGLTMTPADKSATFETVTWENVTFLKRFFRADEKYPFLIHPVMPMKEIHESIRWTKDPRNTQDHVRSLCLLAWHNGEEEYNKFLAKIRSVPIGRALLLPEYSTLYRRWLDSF
Mtb MenB inh – Mtb MenB enzyme inhibition | P9WNP5 | MenB enzyme assay, absorbance read-out | inhibition, % (concentration not given with the values) | actives 0.43% (n = 100,000); in the data active means inhibition above about 21%, passing the limit was not always enough
Active calls of the source: *; i = inactive; / = no result shown. Hits are enriched below; roughly 1.4% of the tested compounds scored in any of these assays.

SMILES	MbtI inh	Polio RdRp inh	Mtb MenB inh
Clc1cccc(CSc2nnc3ccccn23)c1	30.1	105.0	/
O=C(Cn1cc(/C=C2\SC(=S)NC2=O)c2ccccc21)NCc1ccco1	31.5	95.0	-214.2
N#C/C(=C\c1ccc(C(F)(F)F)cc1)c1c[nH]c2ccccc12	-32.1	110.0	-33.9
Cc1ccc(Nc2nnns2)cc1C	59.9*	94.0	-18.4
Cc1cc(Cl)ccc1OCc1nc(=S)[nH][nH]1	-9.8	102.0	-23.2
S=c1[nH]c2ccccc2n1Cc1ccccc1	83.6*	96.0	-19.3
CS(=O)(=O)c1nc(-c2ccc(Cl)cc2)n[nH]1	/	100.0	0.0
Cn1cnc2c1c(=S)[nH]c(=O)n2Cc1ccccc1	/	82.0*	-26.8
O=C1CC(C2CCCC=C2N2CCCCC2)C(=O)N1c1ccccc1 (stereo not drawn)	-6.1	/	-23.8
Cc1ccc(S(=O)(=O)NC(=O)NC2CCCCC2NC(=O)NS(=O)(=O)c2ccc(C)cc2)cc1 (stereo not drawn)	-0.2	96.0	1.7
CC(=O)Nc1ccc(C(=O)O)cc1	-36.0	94.0	-3.2
COC(=O)c1ccc(COC(=O)c2ccc3ncsc3c2)o1	-28.8	103.0	-25.9
O=S1(=O)CCC(SCc2nc3ccccn3c2Br)C1 (stereo not drawn)	-2.7	103.0	/
O=C1CCCC(=O)C1C(c1ccc(-c2cc(C(F)(F)F)ccc2Cl)o1)C1C(=O)CCCC1=O	98.8*	102.0	-20.2
Nc1cc(=O)[nH]c(SCC(=O)Nc2ccccc2)n1	-0.4	100.0	-12.5
COc1ccc2c(c1)-c1nc(NC(=O)c3ccc(C)cc3)sc1CC2	/	106.0	/
Cc1ccc(NC2=C(c3ccc(C(F)(F)F)cc3)C(=O)c3ccccc32)cc1C	/	81.0*	/
O=C1NC(=O)N(c2ccccc2)C(=O)/C1=C/c1ccccc1	3.2	98.0	-40.1
COc1ccccc1N(Cc1ccccc1O)C(=O)COc1ccccc1	-9.9	109.0	-39.0
COc1ccc(-c2csc(NC(=O)C(C)C)n2)cc1	-4.7	105.0	-30.6
O=C(CCN1C(=O)c2ccccc2C1=O)OCc1ccco1	-0.2	90.0*	0.8
Cc1ccccc1NC(=S)N/N=C/c1ccc(O)cc1O	21.1	81.0*	-58.5
CCOc1ccc(NC2=CC(=O)C=CC2=O)cc1	98.2*	100.0	/
CN(Cc1cn(-c2ccccc2)nc1-c1ccc(Cl)cc1)C(=O)CCc1ccco1	22.2	105.0	-30.8
CN1CSC2=C(C#N)C(c3ccccc3)CC(=O)N2C1 (stereo not drawn)	85.6*	94.0	-17.5
SMILES	MbtI inh	Polio RdRp inh	Mtb MenB inh
CCn1c(C)nc2cc(S(N)(=O)=O)ccc21	-10.7	/	/
CC(C)C(NC(=O)c1ccccc1NC(=O)c1ccco1)C(=O)N1CCCCC1 (stereo not drawn)	-5.0	103.0	-12.6
CC1=CC(=O)C(N(C)C2CCS(=O)(=O)C2)=CC1=O (stereo not drawn)	100.0*	96.0	2.6
N/C(=N\N=C1CCCCCC1)SCn1nnc2ccccc2c1=O	33.6	90.0*	-15.4
CC1(C)C(=O)NCCN1C(=O)CCC(=O)O	-2.2	100.0	30.9*
Nc1c(-c2ccccc2)nc2sccn12	88.1*	94.0	80.8*
Cc1sc(Nc2ccccc2)nc1-c1ccccc1	-2.1	101.0	-6.9
N#C/C(=C\c1ccco1)C(=O)Nc1ccccc1	4.5	104.0	-78.0
CC(C)c1ccc(NC(=S)Sc2ccc(F)cc2F)cc1	65.2*	97.0	-12.5
O=C1CN(c2ccccc2)C(=Nc2ccccc2)S1	3.9	100.0	12.4
COc1ccc(C(=O)Nc2nc3c(s2)CCc2cc(OC)ccc2-3)cc1	/	80.0*	/
O=C(COc1nccc2ccccc12)N1CCCc2ccccc21	-4.2	98.0	-9.5
COC(=O)c1c(NC(=O)COc2c(C)cccc2C)sc2c1CCCC2	/	106.0	/
CCOC(=O)c1[nH]c(=O)[nH]c1CSC(=N)N	14.8	96.0	9.0
C=CCNC(=S)Nc1cccc(NC(=O)CC(NCc2ccco2)C(=O)O)c1 (stereo not drawn)	14.9	103.0	-23.6
O=C1NC(=Nc2ccccc2)CS1	36.9	99.0	-21.2
Oc1c(Br)cc(Cl)cc1/C=N/c1ccccn1	162.8	75.0*	-104.0
COc1ccc(-c2cn3c(n2)sc2cc(C(=O)NCCCN4CCCCC4)ccc23)cc1	/	90.0*	/
CC(C)C(OC(=O)c1cc2occc2n1C(C)C)C(=O)NCC1CCCO1 (stereo not drawn)	16.7	106.0	-30.6
COc1ccccc1NC(CC(=O)c1ccccc1)C(=O)O (stereo not drawn)	/	106.0	-8.8
Cc1cccc(NC(=O)C(Cc2ccccc2)NS(=O)(=O)c2ccc3c(c2)c(=O)n(C)c(=O)n3C)n1 (stereo not drawn)	-1.8	101.0	-20.8
CC1=C(CCN2CCN(Cc3ccccc3)CC2)C(C)(C)CCC1	6.0	98.0	-16.9
COc1cccc(OC(=O)CSc2nnc(-c3ccc4c(c3)OCO4)o2)c1	/	87.0*	/
CCc1ccc(Nc2ncnc3sc4c(c23)CCCC4)cc1	/	103.0	/
CC(CC1CC(C)(C)OC1=O)c1nc(=S)[nH][nH]1 (stereo not drawn)	64.4*	95.0	-9.7
SMILES	MbtI inh	Polio RdRp inh	Mtb MenB inh
O=C(Nc1ccccc1Cl)c1cn2ccccc2n1	-18.1	104.0	/
CCOc1ccc(C(=S)N(C)C)cc1	78.5*	100.0	-15.9
CC(C)Nc1nc(Cl)nc(NCCO)n1	-4.8	104.0	30.0
COc1cc(C(=O)Sc2ccc(Cl)cc2)cc(OC)c1OC	/	84.0*	-27.6
OCn1c(=S)sc2ccccc21	93.2*	102.0	/
CCCS(=O)(=O)N1CCN(c2ccc(NCC3CCCO3)nn2)CC1 (stereo not drawn)	-7.3	110.0	-17.6
CC1=Nc2ccccc2NC(C)(C)C1	4.4	102.0	-39.1
S=C(NCc1ccco1)NC1CCCCC1	2.6	101.0	-8.4
O=C(c1cccs1)c1coc2ccc(O)cc12	/	106.0	6.2
NC(=O)C1CCN(Cc2ccccc2)CC1	-14.0	100.0	-0.6
Cc1cc(NC(=O)Nc2ccc(F)cc2)c(C(F)(F)F)o1	0.3	101.0	-5.7
Cc1nn(-c2ccccc2)c(C)c1P(=Nc1ccc(Br)cc1)(N1CCOCC1)N1CCOCC1	0.8	103.0	-2.2
Cc1c(C(=O)CSc2ncc(C#N)c(N)n2)c2ccccc2n1C	/	102.0	29.6*
COC(=O)c1sc(=S)n(-c2cc(OC)ccc2OC)c1N	18.5	98.0	-20.1
Nc1ccccc1-c1n[nH]c(C2CC2)n1	101.7	99.0	-7.9
CC(C)CNS(=O)(=O)c1ccc(S(=O)(=O)N2CCCN(Cc3ccccc3)C2)cc1	2.0	101.0	-35.8
CC(NC(CC(=O)c1ccc(F)cc1)C(=O)O)c1ccccc1 (stereo not drawn)	/	105.0	83.3*
C[C@@H]1NCCc2cc(O)c(O)cc21	76.4*	101.0	2.0
CC(NCCN1CCNCC1)c1cc(C(C)(C)C)cc2c1CCC2(C)C (stereo not drawn)	/	105.0	-8.3
Nc1n[nH]c(C2CCCCC2)n1	-1.8	101.0	-54.5
C=CCN1C(=O)/C(=C\c2ccc(O)c(Br)c2)C(=O)NC1=S	13.9	100.0	-47.7
CC(=O)N1c2ccccc2NC2=C(C(=O)CCC2)C1c1ccc(Cl)cc1 (stereo not drawn)	4.3	101.0	-11.9
Cc1occc1-c1nnc(SCCCC(=O)c2ccc(Br)cc2)n1C	28.4	101.0	-21.1
O=C1NC(=S)NC(=O)C1=C/C=C/c1ccco1	61.6	72.0*	-44.4
C=C(C)CNC(=S)Nc1cc(Cl)ccc1Sc1nncn1C	79.2*	91.0	-15.1
COc1cc2c(cc1NC(=O)C(C)NCc1ccc3c(c1)OCO3)oc1ccccc12 (stereo not drawn)	i	100.0	-29.3
